This is part of a sample that, as a whole, favours compounds with a hit. Of some 83,000 tested, about 20% had one in any assay.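 Single-dose data. Exposure time 48 hours. Values below 10 considered active.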 Values without a mark were called inactive. Active and inactive are the calls of the source.

This is an account of results in PubChem BioAssay (NCI).

This test relates to MDA-MB-468 breast. Nature of the test: NCI-60 one-dose screen, 48 h (100 = growth as untreated, 0 = no growth, -100 = all killed). The settings on record: 10 µM unless noted.

Take `COCCN(C(=O)c1ccc(F)cc1F)c1c(N)n(Cc2ccccc2)c(=O)[nH]c1=O`: the growth was 87.8%. Regarding `COC(=O)[C@]12CC[C@@H](C)[C@H](C)[C@@H]1C1=CC[C@@H]3[C@@]4(C)C(c5cnco5)=C[C@@](C)(CO)C4=CC[C@@]3(C)[C@]1(C)CC2`, the growth was 17%. For `COC(=O)C1=C(C(=O)Nc2cccnc2)C2OC1(C(Cc1ccccc1)Oc1ccccc1)C1OC21` (stereo not given) the value was -66.3% (active). Consider `COc1ccc(C(=O)CC(c2ccccc2)C(C#N)c2ccccc2)cc1` (stereo not given), for which the growth was 69.8%. For the molecule `COc1ccc(NC(=O)c2c(Nc3ccc(OC)cc3OC)n[nH]c2N)c(OC)c1`, the growth is 82.3%. Consider `C#CCOc1ccc2ncnc(N3CCC(NC(=O)CCl)CC3)c2c1`, for which the growth was 15.4% [8.25 µM]. In the case of `Cc1ccc(C(=O)c2oc3ccc4c(C)cc(=O)oc4c3c2C)cc1`, the growth was 16%. For the molecule `O=C1C(c2ccccc2)=C(N2CCc3ccccc32)OC1(Cl)Cl`, the growth was 78.4%. For `COc1cccc2c1CN(C(=O)c1ccc(O)c(C(=O)N3Cc4ccc(OCCC[P+](c5ccccc5)(c5ccccc5)c5ccccc5)cc4C3)c1)C2` the value was -2.86% (active); for `CCCSc1nc(Nc2ccc(/C(C)=N\NC(N)=S)cc2)c(C#N)c(-c2ccccc2)n1`, 66.5%; for `COc1cc(OC)c(/C=C/S(=O)(=O)Cc2ccc(OC)c(NCC(=O)NO)c2)c(OC)c1`, 39.5%. For `N=C(N)c1ccc(-c2ccc(-c3ccc(Cl)cc3Cl)s2)cc1F` the value was -63.5% (active); for `COc1ccc(CCn2cncc2-c2c[nH]c3ccccc23)cc1`, 94.5%; for `CN(C)CCNc1cccc2sc3ccc(O)cc3c(=O)c12`, 28.1%. Regarding `CC(=O)Oc1ccc(C(c2ccc(OC(C)=O)cc2)c2ccccn2)cc1`, the growth is 17.3%.
